Where “and” joins values, the source holds several entries; their conditions need not be identical. Identical values can stand only once.
Assay: probe aLAP1 signal on lysate-treated microarray – cell lysate, small-molecule microarray, COS7 lysate, primary screen (AID 1124);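 further: lysate comes from COS7 cells expressing LAP1 and is applied at 0.3 µg/mL; score merges spot fluorescence near 667 nm with signal-to-noise over triplicate slides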
Conditions: probe aLAP1, fluorescence, higher = more signal
Work on `CC(C)=NOC[C@@H](O)COCc1ccco1` yielded a composite z-score of -0.353. In the case of `COC(=O)C1=C(C)N(Cc2ccccc2)C2=C(C(C)=O)C[C@@](O)(C(=O)OC)C(=O)N2[C@@H]1c1ccccc1`, the composite z-score was 0.0922 and -0.421. In the case of `COC(=O)[C@@]1(Cc2ccc(OC)cc2)[C@H]2c3cc(C(=O)N(C)C)n(Cc4ccc(O)c(OC)c4)c3C[C@H]2CN1C(=O)c1ccccc1`, the composite z-score was 1.17 and 0.341. For `C=CC[C@H](O)c1ccc(OCCO)cc1`, the composite z-score was -0.22 and -0.782. For `CC(C)=NO[C@@H](C)c1cc(-c2c(C)cc(C)cc2C)no1`, the composite z-score was 0.214. With `C[N+](C)(C)CCCCNC(=O)[C@H]1C[C@H]2C(=O)N[C@@H](CCCC[N+](C)(C)C)C(=O)N2[C@H]1c1ccc(O)cc1` the composite z-score was -0.126 and -0.102. With `C[C@@]1([C@@H](NC(=O)Cc2ccccc2)c2ccc(-c3ccccc3)cc2)C[C@H]1C1CCCCC1` the composite z-score was 0.566 and 1.22 and 0.475. In the case of `CCN1C(=O)[C@H]2[C@H]3[C@H](O)[C@H](O)CC(=NOC)[C@@H]3CC[C@H]2C1=O`, the composite z-score was -0.375. With `O=C1NC(=O)C2C1C=CC(C(O)c1ccc([N+](=O)[O-])cc1)N2Nc1ccc(Cl)cc1Cl` (centres undefined) the composite z-score was 0.673 and 1.28. In the case of `C=C[C@H](C)[C@@H](O)c1ccc(OCCO)cc1`, the composite z-score was -1.16 and -0.0942. In the case of `CC(C)CON=C1C[C@@H](O)[C@@H](O)[C@@H]2[C@@H]3C(=O)N(c4cccc(Oc5ccccc5)c4)C(=O)[C@@H]3CC[C@H]12`, the composite z-score was -0.216. In the case of `CO[C@H]1COC(=O)CC=C[C@@H](C)COC(=O)[C@H](CCSC)NC(=O)CC=C[C@@H]1C`, the composite z-score was 0.383 and -1.41. In the case of `C=C[C@@H](OC)[C@H](O)c1ccc(OCCO)cc1`, the composite z-score was 1.48 and -0.402. In the case of `CCOC(=O)c1ccc(NC(=O)O[C@H]2[C@H](OC(=O)Nc3ccccc3)[C@@H](OC(=O)Nc3ccccc3)[C@@H](OC)O[C@@H]2CO)cc1`, the composite z-score was 0.336 and 0.278.

Source: PubChem BioAssay
